# The supplement of paper PMC10515830
# Structures can show the parent of a compound that is named as a salt.
# How the values were obtained:
# Details in all cases: 10 µM; exposure time 6 h
# [1] = system: Danio rerio larvae (5 dpf); test: difference in excitability vs DMSO (percentage points); higher = more excitable than DMSO
# Outline: (§1)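 Wild-type zebrafish larvae at 5 dpf were kept in 96-well plates and exposed for 6 h to 100 µL egg water holding library compound at a final concentration of 10 µM. From 3 h into exposure, the plates were held at 28.5 ℃ and photographed every 6 s through a 3-h programme of moving lines and 100 ms, 400Hz tones. Each behaviour was scored by Z-LaP Tracker, a DeepLabCut model, and averaged over 48 larvae per compound. Every value gives the compound mean minus the vehicle control mean, in percentage points.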
# [2] = system: Danio rerio larvae (5 dpf); test: difference in startle response vs DMSO (percentage points); higher = stronger startle than DMSO
# Outline: as §1
# [3] = system: Danio rerio larvae (5 dpf); test: difference in activity during first hour vs DMSO (percentage points); higher = more activity than DMSO
# Outline: as §1
# [4] = system: Danio rerio larvae (5 dpf); test: difference in habituation to acoustic stimuli vs DMSO (percentage points); higher = more habituation than DMSO
# Outline: as §1
# [5] = system: Danio rerio larvae (5 dpf); test: difference in combined optomotor response to red, green and blue moving lines vs DMSO (percentage points); higher = stronger optomotor response than DMSO
# Outline: as §1
Compound,difference in excitability [1],difference in startle response [2],difference in activity during first hour [3],difference in habituation to acoustic stimuli [4],difference [5]
C[C@]12C=CC(=O)C=C1CC[C@@H]1[C@@H]2C(=O)C[C@@]2(C)[C@H]1CC[C@]2(O)C(=O)CO [Prednisone],14.1,2.97,-14.4,6.62,-4.57
C=C[C@H]1CN2CC[C@H]1C[C@H]2[C@H](O)c1ccnc2ccc(OC)cc12 [Quinine],11.3,10.1,-2.96,0.181,-0.242
COc1cccc2c1C(=O)c1c(O)c3c(c(O)c1C2=O)C[C@@](O)(C(C)=O)C[C@@H]3O[C@H]1C[C@H](N)[C@H](O)[C@H](C)O1 [Daunorubicin (hydrochloride)],19.8,4.36,-3.27,5.5,-1.09
C=C1/C(=C\C=C2/CCC[C@]3(C)[C@@H]([C@H](C)/C=C/[C@@H](O)C4CC4)CC[C@@H]23)C[C@@H](O)C[C@@H]1O [Calcipotriol (hydrate)],15.4,-5.26,0.435,-0.975,5.42
CO[C@H]1/C=C/O[C@@]2(C)Oc3c(C)c(O)c4c(c3C2=O)C2=NC3(CCN(CC(C)C)CC3)NC2=C(NC(=O)/C(C)=C\C=C\[C@H](C)[C@H](O)[C@@H](C)[C@@H](O)[C@@H](C)[C@H](OC(C)=O)[C@@H]1C)C4=O [Rifabutin],10.6,-5.26,2.31,3.31,3.55
CC(=O)[C@H]1CC[C@H]2[C@@H]3CCC4=CC(=O)CC[C@]4(C)[C@H]3CC[C@]12C [Progesterone],3.92,-7.45,-21.2,-12.3,-17.3
CN(C/C=C/c1ccccc1)Cc1cccc2ccccc12 [Naftifine (hydrochloride)],11.1,-5.96,-7.66,1,7.26
COCC1=C(C(=O)O)N2C(=O)[C@@H](NC(=O)/C(=N\OC)c3csc(N)n3)[C@H]2SC1 [Cefpodoxime],0.712,1.11,-0.401,-0.554,7.24
COc1cc2/c(=N/c3ccc(Br)cc3F)nc[nH]c2cc1OCC1CCN(C)CC1 [Vandetanib],12.1,-1.93,-4.76,5.41,6.09
Cc1ccnc2c1NC(=O)c1cccnc1N2C1CC1 [Nevirapine],0.772,3.61,-2.89,-2.11,-3.5
CC(=O)OCC(=O)[C@@]1(OC(C)=O)[C@@H](C)C[C@H]2[C@@H]3C[C@H](F)C4=CC(=O)C=C[C@]4(C)[C@@]3(F)[C@@H](O)C[C@@]21C [Diflorasone Diacetate],10.5,-5.05,-4.84,-1.12,-4.79
C[C@]12C=CC(=O)C=C1CC[C@@H]1[C@@H]2[C@@H](O)C[C@@]2(C)[C@H]1CC[C@]2(O)C(=O)CO [Prednisolone],1.41,3.42,13.7,0.15,7.45
CCC[C@H](N[C@@H](C)C(=O)N1[C@H](C(=O)O)C[C@@H]2CCCC[C@@H]21)C(=O)OCC [Perindopril],1.68,3.45,15,-4.9,1.2
Nc1nc(Cl)nc2c1ncn2[C@H]1C[C@H](O)[C@@H](CO)O1 [Cladribine],-6.72,-0.563,-3.5,-0.582,8.45
COC(=O)Nc1nc2cc(C(=O)c3ccccc3)ccc2[nH]1 [Mebendazole],9.6,-4.07,8.64,0.057,4.46
CO/N=C(\C(=O)N[C@@H]1C(=O)N2C(C(=O)O)=C(COC(C)=O)CS[C@H]12)c1csc(N)n1 [Cefotaxime (sodium salt)],0.947,0.752,4.74,6.08,3.19
C[C@H]1C[C@H]2[C@@H]3CCC4=CC(=O)C=C[C@]4(C)[C@@]3(F)[C@@H](O)C[C@]2(C)[C@@]1(O)C(=O)CO [Betamethasone],19.9,8.22,-16.1,3.7,5.5
CC1(C)O[C@@H]2[C@@H](CO[C@@]3(COS(N)(=O)=O)OC(C)(C)O[C@@H]23)O1 [Topiramate],-2.77,10.8,-1.72,1.75,-0.45
Clc1ccc(COC(Cn2ccnc2)c2ccc(Cl)cc2Cl)c(Cl)c1 (stereo not given) [Miconazole (nitrate)],9.53,-10.9,-23.5,-11.4,-18.4
COC(=O)C1=C(C)NC(C)=C(C(=O)OCC(C)C)C1c1ccccc1[N+](=O)[O-] (stereo not given) [Nisoldipine],7.56,-9.87,0.119,-9.06,-16.9
CCCCCOc1ccc(-c2cc(-c3ccc(C(=O)N[C@H]4C[C@@H](O)[C@@H](O)NC(=O)[C@@H]5[C@@H](O)[C@@H](C)CN5C(=O)[C@H]([C@H](O)CC(N)=O)NC(=O)[C@H]([C@H](O)[C@@H](O)c5ccc(O)c(OS(=O)(=O)O)c5)NC(=O)[C@@H]5C[C@@H](O)CN5C(=O)[C@H]([C@@H](C)O)NC4=O)cc3)no2)cc1 [Micafungin (sodium salt)],-4.69,-8.33,19.8,-1.44,-1.06
Clc1cccc(Cl)c1NC1=NCCN1 [Clonidine (hydrochloride)],9.22,3.55,-11.7,0.121,6.82
CCCCc1ncc(/C=C(\Cc2cccs2)C(=O)O)n1Cc1ccc(C(=O)O)cc1 [Eprosartan (mesylate)],7.16,-7.77,-8.19,-4.96,5.89
CC(=O)OCC(CCn1cnc2cnc(N)nc21)COC(C)=O [Famciclovir],0.306,6.99,-7.41,0.929,4.52
